Assay results published in PubChem BioAssay AID504582 (Broad Institute, 2011).
Hit rate of the full screen: of about 340,000 compounds, about 2,300 (0.68%) were called active. Only a selection was taken, and actives are over-represented in it overall. Unmarked numbers belong to inactive results. Cut-off read from the data, not from the text of the source: active = growth rescue above about 28% (passing the limit was not always enough); inconclusive = no clear call, values can overlap the other calls.

Test: rescue of yeast from PfHsp40 toxicity, primary screen, S. cerevisiae, ATP luminescence (AID 504582);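 note: yeast W303a lacking pdr1 and pdr3 grown in galactose medium; growth measured after three days at 30 °C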
Conditions: S. cerevisiae expressing PfHsp40, growth rescue, at 12.5 µM, stronger effect = higher value

Structure (SMILES) | growth rescue
CN(CCOc1ccc(Br)cc1)CC(=O)Nc1cccc(S(=O)(=O)NC2=NCCC2)c1 | -0.17%
Nc1[nH]c(=S)nc2nc(-c3ccccc3)c(-c3ccccc3)nc12 | 38.7% (active)
CCCCCN1CC(O)=C(c2ccccc2)C1=N | 1.8%
COCCCNS(=O)(=O)c1cccc(S(=O)(=O)c2cccc(S(=O)(=O)NCCCOC)c2)c1 | -1.18%
Cc1nc2ccccn2c1C(=O)NN=C1CCN(C)CC1 | -0.557%
CCOc1ccccc1NC(=O)C1CCCN(S(=O)(=O)c2ccccc2)C1 (stereo not given) | 0.502%
Cc1ccc(C)c2[nH]c(=O)c(CN(Cc3cccnc3)C(=S)NCc3ccco3)cc12 | 0.529%
CSCCC(NC(=O)COc1ccccc1)C(=O)OCCOc1ccc(Br)cc1 (stereo not given) | -0.924%
CCOc1ccc(-c2nc(N)ncc2-c2ccccc2OC)c(O)c1 | 1.96%
c1ccc(C(=NNc2nc3ccccc3s2)c2ccccn2)cc1 | 223% (active)
O=C(CN1C(=O)NC2(CCCCC2)C1=O)NCCC1=CCCCC1 | -1.2%
Cn1c(CCc2ccccc2)nnc1SCC(N)=O | 0.061%
Cn1cc(Cl)c(C(=O)NNC(=S)Nc2cccc(Cl)c2)n1 | -0.14%
O=C(CSC1CC(=O)N(CCc2ccccc2)C1=O)Nc1ccc(Cl)cc1 (stereo not given) | 0.11%
Cc1nn(Cc2ccc(Cl)cc2)c(Cl)c1/C=N/NC(=O)CNc1ccccc1F | -0.219%
COc1cc(C(=O)NC2CCN(C)CC2)ccc1Nc1ncc2c(n1)N(C1CCC(O)CC1)CCC(=O)N2C (stereo not given) | 44.4% (active)
S=C(Nc1ccc(Br)cc1)NC1CCN(Cc2ccccc2)CC1 | 1.33%
O=C(CCc1ccccc1)NNC(=O)COc1ccc(Cl)cc1 | -0.417%
N#CCc1ccc(NC(=O)c2ccccc2C(=O)Nc2ccc(CC#N)cc2)cc1 | -0.068%
Cc1ccccc1C(=O)Nc1ccccc1NC(=O)c1ccccc1C | -1.3%

Structure (SMILES) | growth rescue
CCOC(=O)c1csc(CCNC(=O)c2oc3c(Cl)cc(C)cc3c2C)n1 | -0.607%
CCc1cc(C(=O)c2ccc(OC)cc2)c(NC(=O)CN2CCN(C)CC2)s1 | -1.5%
COCCN1C(=O)C(=O)/C(=C(/O)c2ccc(S(=O)(=O)N3CCOCC3)cc2)C1c1ccc(O)c(OC)c1 (stereo not given) | -0.794%
CSc1sc(C(=O)NC(=O)NCc2cccnc2)c(C)c1-c1ccon1 | -0.426%
CCOC(=O)CSc1nnc(CNC(=O)c2cccs2)n1-c1ccccc1 | -0.612%
O=c1oc2ccccc2cc1-c1cn(-c2ccccc2)c(=S)[nH]1 | 2.32%
CN(C)CC1Oc2ccccc2OC1(O)c1ccccc1 (stereo not given) | 472% (active)
Cc1ccsc1-c1nc(CSCC(=O)NCCN2CCCC2)c(C)o1 | 35.6% (active)
Clc1ccccc1-c1cc(COc2ccc3ccccc3c2)no1 | -0.819%
CC(C)(C)OC(=O)C[C@@H]1C/C=C\C[C@@H](CC(=O)N[C@H](CO)Cc2ccccc2)C(=O)NCCOC1=O | -0.196%
COc1cc(/C=N/O)cc(Br)c1OCc1cccc(Cl)c1 | 157% (active)
Cn1c(CC2Sc3ccccc3NC2=O)nnc1SCC(=O)c1ccc(Cl)cc1 (stereo not given) | -0.256%
CCCCNc1c(-c2ccc(OC)c(Sc3ccc(OC)cc3)c2)nc2ccc(Cl)cn12 | 19.1%
CC(=O)N(OCc1ccc(OC(C)C)c(Cl)c1)C(C)=O | -0.894%
COc1ccc2c(c1)CCc1c(C(=O)N3CCCC3)noc1-2 | 0.772%
CSc1ccc(/C=N/NC(=O)c2cccc(Cl)c2)cc1 | 40.3% (active)
Cc1nc(Cl)c(C#N)c2c1CCCC2 | 0.263%
CC1(C(=O)O)CCC(C(=O)Nc2ccc(Cl)c(Cl)c2)C1(C)C (stereo not given) | -0.486%
O=S(=O)(NC1CCCCC1N1CCCCC1)c1ccc(Cl)cc1 (stereo not given) | 1.55%
Cc1no[n+]([O-])c1COc1ccccc1/C=C1\NC(=S)NC1=O | 0.211%

Structure (SMILES) | growth rescue
CCOC(=O)C(C)Oc1cccc2c(=O)n(CC(=O)NCCc3ccc(OC)c(OC)c3)ccc12 (stereo not given) | 0.594%
CCCC(C)C(=O)OCC(=O)Nc1c(Br)cc(C)cc1Br (stereo not given) | 1.14%
O=C(NCCCN1CCCC1=O)c1ccc(S(=O)(=O)Nc2ccccc2)cc1 | -0.823%
COc1cc(C=NNC(=O)c2cccnc2)ccc1OC(=O)c1ccccc1F | 1.77%
CCC(=O)Nc1nc(C)c(C(=O)Nc2cccc(Cl)c2)s1 | 68.4% (active)
CC1CCCC(NC(=O)c2cc(S(=O)(=O)N3CCCCC3)ccc2Cl)C1C (stereo not given) | 2.29%
Cc1cc(S(=O)(=O)NC2CCCC2)ccc1-n1cnnn1 | 0.47%
O=C(CSc1ccc(-c2ccccn2)nn1)Nc1ccccc1 | 379% (active)
CCC1CCCCN1C(=O)CSc1nc2c(c(=O)n(C)c(=O)n2C)n1C (stereo not given) | 17.3%
C=CCNc1nc(Nc2ccc(Cl)cc2)nc(OC)n1 | 0.232%
O=S(=O)(c1ccc(Br)cc1)n1ccc2ccccc21 | 17.1%
O=C(OCCN=C1NS(=O)(=O)c2ccccc21)c1cccc([N+](=O)[O-])c1 | 0.884%
Cc1[nH]c2c(C(=O)N3CCCC(CCC(=O)NCc4ccccc4F)C3)cccc2c1C (stereo not given) | 1.34%
CC(C)C[C@@H](N)c1nnc(SCC(=O)c2ccc(Cl)cc2)o1 | -0.522%
CCOC(=O)C(C)n1cnc2scc(-c3ccc(C)c(C)c3)c2c1=O (stereo not given) | 4.82%
CCCNC(=O)CCc1c(C)nc2c(c(C)nn2-c2ccc(C)cc2)c1C | 1.12%
CCOc1ccc(C(CC(=O)O)NC(=O)Cc2ccccc2)cc1OC (stereo not given) | -0.249%
COc1ccc(N2CCN(C(=O)CCNC(=O)c3ccc(Br)cc3)CC2)cc1 | 156% (active)
O=C(Nc1nnc(-c2ccc(Cl)cc2)o1)c1ccccc1Br | 92.7% (active)
COc1ccc(NCCc2ccccn2)cc1 | -0.895%
